HPGD inh = inhibitors of human 15-hydroxyprostaglandin dehydrogenase (HPGD); AID 894; actives 4.3% (n = 150,000); purified HPGD, NADH fluorescence kinetic, PGE2 substrate; Potency, µM, for the others: at the top dose activity change, negative = inhibition, actives largely listed as inhibitors; further: potency means the concentration at half of the fitted maximal effect
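20 nM HPGD preincubated 15 min at room temperature with compound in 50 mM Tris-HCl pH 8, 0.01% Tween 20. Started with 1 mM NAD+ and 30 uM prostaglandin E2; NADH fluorescence (360/450 nm) read 5 times over 30-s intervals, last minus first.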
ALDH1A1 block = ALDH1A1 (human) enzyme inhibition; P00352; actives 7.3% (n = 220,000); Potency, µM (titrated, usually from 75.3 µM), inactives show at the top dose activity, negative = inhibition, hits mostly inhibitors; AID 1030; Purified ALDH1A1, NADH fluorescence, propionaldehyde substrate;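 further: potency means the concentration at half of the fitted maximal effect; plate controls were no enzyme wells and a reference inhibitor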
Target sequence (P00352 whole entry, looked up): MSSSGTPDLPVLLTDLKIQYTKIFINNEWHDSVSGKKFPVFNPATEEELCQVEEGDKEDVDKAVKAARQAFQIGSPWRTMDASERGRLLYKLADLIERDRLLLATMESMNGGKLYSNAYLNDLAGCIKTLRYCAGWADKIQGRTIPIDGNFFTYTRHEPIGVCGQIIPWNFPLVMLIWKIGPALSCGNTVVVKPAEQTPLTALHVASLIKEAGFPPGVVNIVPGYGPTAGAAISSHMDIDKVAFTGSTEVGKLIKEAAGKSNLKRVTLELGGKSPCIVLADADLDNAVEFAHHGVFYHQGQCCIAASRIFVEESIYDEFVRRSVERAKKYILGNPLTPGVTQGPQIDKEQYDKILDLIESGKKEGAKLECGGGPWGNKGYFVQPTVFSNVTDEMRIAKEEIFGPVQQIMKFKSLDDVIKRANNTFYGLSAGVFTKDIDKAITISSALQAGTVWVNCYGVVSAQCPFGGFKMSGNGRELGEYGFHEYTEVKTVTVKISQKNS
PNC inhibitor = inhibitors of perinucleolar compartment assembly; AID 2417; activity change (PNC), negative = inhibition, % at 10 µM; PC3M PTB-GFP, PNC prevalence imaging, 16 h; active compounds read low; actives 3.1% (n = 140,000);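 active means readout at or below -70, meaning at least 70% loss of cells showing the perinucleolar compartment, a nuclear body marking cancer cells; inconclusive means readout between -30 and a set limit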;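 further: plate controls were DMSO wells for no effect and camptothecin positive control wells for full effect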
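PC3M cells stably expressing PTB-GFP, 750–1000 cells/well, treated 16 h at 37 °C with compound (23 nl of library stock), in duplicate. After paraformaldehyde fixation and Hoechst stain, imaged at 20x; PNC prevalence scored by image analysis.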
Starred values were filed as active, the others as inactive; u = inconclusive; x = not tested or not shown; [ ] = dose if it differs, or a comment. In the library only some 11% were active in any assay of this set; here they are far more common. Unless noted, the call rests on the fitted dose curve; in most records, active means well fitted inhibition curve with a large enough effect (not every such curve was filed as active); inconclusive means small, poorly fitted or top-dose-only effect, or another doubt; inactive means no such curve, though single readings can be large or run the other way. Unless noted, on the % scale 0 is the no-effect control and ±100 the full control effect.

SMILES	HPGD inh	ALDH1A1 block	PNC inhibitor
C[C@H](c1ccccc1)N1CCN([C@@H](C)c2ccccc2)CC1	-3.0%	-2.9%[13.5 µM]	x
Cc1ccc(C(c2nnnn2Cc2ccccc2)N2CC=C(c3ccc(F)cc3)CC2)cc1 (centres undefined)	-14.8%	7.94µM*	49.3
COc1ccccc1N1CCN(Cc2ccccc2Cl)CC1	-2.1%	-1.9%	16.8
Cc1cc(NC(=O)CCC(=O)N2CCC3(CC2)OCCO3)no1	-18.3%	-0.8%	-84.0*
Cc1c(C(=O)c2ccc3ccccc3c2)c2cccc3c2n1[C@H](CN1CCOCC1)CO3	3.8%	-14.0%	x
CCN(CC)c1ccc(/C=C2\C(=O)NC(=O)N(CC3CCCO3)C2=O)cc1 (centres undefined)	25.1µM*	0.251µM*	u
c1ccc2c(c1)CCCC2	-6.7%	-16.0%	x
CC1CC(OP(O)(=S)c2ccc(N(C)C)cc2NC(=O)c2cccs2)CC(C)(C)C1 (centres undefined)	x	3.98µM*	x
Nc1cc(N2CCNCC2)ccc1[N+](=O)[O-]	-16.8%	1.3%	37.3
CN1CCN(C(=S)c2ccc([N+](=O)[O-])cc2)CC1	28.2µM*	u	-18.2
COc1ccc(/C=C2\C(=O)NC(=O)N(Cc3ccccc3)C2=O)c(OC)c1OC	x	10µM*	x
O=c1[nH]c(=O)n(CCC2=CCCCC2)c(O)c1C=NCc1cccnc1	-13.9%	25.1µM*	59.0
c1nc(N2CC2)c2cnn([C@@H]3CCCCO3)c2n1	-6.6%	2.4%[13.5 µM]	x
CC1CCN(CC(=O)c2ccccc2Cl)CC1	-6.5%	u	u
CN1CCCCC1c1cccnc1 (centres undefined)	x	0.8%	x
CCn1c(O)c(C=NCc2cccs2)c(=O)n(CC)c1=S	-24.4%	u	35.8
CN(C)C(=O)Oc1cc(OC(=O)N(C)C)cc([C@@H](O)CNC(C)(C)C)c1	2.2%	3.0%[20.9 µM]	x
C[C@H]1CCC/C=C/C2C[C@H](O)C[C@H]2[C@H](O)/C=C/C(=O)O1 (some centres undefined)	1.5%	-5.7%	x
CC(C)CN1CCCC2(CCN(C(=O)Oc3ccccc3)CC2)C1	-12.0%	-4.6%	x
Cc1ccc(-n2c(O)c(C=NCCN(C)C)c(=O)[nH]c2=O)cc1	-15.4%	-0.2%	22.1
CCOC(=O)Cc1[nH]nc2c1C(c1ccoc1)C(C#N)=C(N)O2 (centres undefined)	-27.4%	u	u
Cc1ccc(S(=O)(=O)NCCC(=O)Nc2ccc(Cl)cc2C(=O)c2ccccc2)cc1	-10.2%	u	51.7
Fc1ccc2c(c1)nnn2C1CCN(Cc2c(Cl)cccc2Cl)CC1	-1.7%	6.5%	u
CN[C@H](Cc1ccccc1)c1cccc(OC)c1O	-5.8%	5.2%[13.5 µM]	x
O=c1[nH]cc(F)c(=O)[nH]1	-3.7%	2.9%	-114.6*
SMILES	HPGD inh	ALDH1A1 block	PNC inhibitor
CCOc1c(Cl)cc(CNCCc2c[nH]c3ccccc23)cc1OC	x	3.55µM*	x
O=[N+]([O-])c1ccc(O[C@@H]2O[C@H](CO)[C@@H](O)[C@H](O)[C@H]2F)c([N+](=O)[O-])c1	-10.6%	u	x
CC(=O)[C@H]1CC[C@H]2C3CC[C@H]4C[C@H](O)CC[C@]4(C)C3CC[C@]12C (some centres undefined)	x	0.0%	x
Cc1cccnc1-n1c(-c2ccco2)nc2ccccc2c1=O	x	28.2µM*	11.1
CN1CCN(C(=O)COc2ccc(S(=O)(=O)N(C)Cc3ccccc3)cc2)CC1	14.1µM*	u	u
O=P(NS(=O)(=O)c1ccccc1)(Oc1ccccc1)Oc1ccccc1	-0.5%	9.6%	30.0
O=C(C(=O)N1CCc2ccccc2C1)c1cn(CC(=O)N2CCCCC2)c2ccccc12	-18.2%	u	-12.1
C[C@@H]1O[C@@H](OC2CC(O)C3(CO)C4C(CCC3(O)C2)C2(O)CCC(C3=CC(=O)OC3)C2(C)C[C@H]4O)[C@H](O)[C@H](O)[C@H]1O (some centres undefined)	-3.1%	14.2%	x
Nc1nonc1C(=O)N/N=C/c1ccc([N+](=O)[O-])o1	x	12.6µM*	x
C[N+]1([O-])[C@@H]2CC(OC(=O)[C@@H](CO)c3ccccc3)C[C@@H]1[C@H]1O[C@H]12 (some centres undefined)	-10.2%	-3.7%[13.5 µM]	x
O=[N+]([O-])c1cc(F)c(N2CCCCCC2)cc1N1CCNCC1	x	7.08µM*	x
COc1ccc(CNCC(=O)N2CCC3(CC2)OCCO3)cc1	-5.1%	u	-13.0
C[C@H](CN(C)C)C(C#N)(c1ccccc1)c1ccccc1	-5.7%	14.5%[13.5 µM]	x
Nc1ncnc2c1ncn2[C@@H]1O[C@H](COP(=O)(O)CP(=O)(O)OP(=O)(O)O)[C@H](O)[C@H]1O	-6.0%	-5.5%	x
CC(=O)OC1CCC2(C)C3=C(CCC2C1(C)C)[C@]1(C)CCC(C(C)CCC=C(C)C)[C@]1(C)CC3 (some centres undefined)	-5.8%	u	x
C=C(C)CSc1nnc([C@@H](N)Cc2c[nH]c3ccccc23)o1	u	15.8µM*	-27.3
CN1CC[C@@]2(CCCN(C(=O)c3ccco3)C2)C1	-5.5%	-15.5%	x
COc1ccc(NC(=O)N2CCC3(CC2)CCN(C(=O)Oc2ccccc2)CC3)cc1	-13.1%	10µM*	x
CC1(C)N([O-])[N+](=O)C1(C)Br (centres undefined)	31.6µM*	11.2µM*	x
Cc1cnc[nH]1	-13.9%	0.282µM*	x
C=C1C2CC[C@@]3(C)C(c4ccoc4)OC(=O)C[C@@]13OC1CC(=O)C(C)(C)C(C(OC(C)=O)C(=O)OC)[C@@]12C (some centres undefined)	-4.1%	11.0%	x
O=C1CC(=O)N(c2ccc(Cl)cc2Cl)C(=O)N1	-10.0%	6.6%	-126.9*
C=CCN1C(=O)NC(=O)/C(=C/c2cnc(SC)nc2)C1=O	-4.1%	1.3%	-10.8
[O-][Br+2]([O-])O	-7.7%	u	x
Cl.Cl.Cl.Cl.Cl.Cl.N.N.N.N.NNNNN.NNNNN.O.O.[Ru].[Ru].[Ru]	-12.0%	-1.2%	x
SMILES	HPGD inh	ALDH1A1 block	PNC inhibitor
COC(=O)[C@H]1[C@@H](c2ccccc2)[C@@]2(c3ccccc3)Oc3ccccc3[C@@]1(O)[C@@H]2O	x	1.9%[13.5 µM]	x
Brc1cccc(-c2ccccc2)c1	-2.1%	10.4%	x
CCOP(=S)(OCC)Oc1cc(C)oc(=O)c1Cl	x	1µM*	x
COc1cc(C(C#N)N2CCCCC2)ccc1O (centres undefined)	-14.2%	u	u
CCOP(=S)(OCC)Oc1cc(C)nc(C(C)C)n1	-1.5%	u	x
c1cnc(N2CCC3(CCNCC3)CC2)nc1	-12.9%	-16.2%	x
COc1ccccc1[N+](=O)[O-]	-6.1%	25.1µM*	x
c1cc2c(c(N3CCNCC3)c1)OCCO2	-11.0%	5.7%	x
COc1cc(/C=C(/C)[N+](=O)[O-])ccc1OCc1ccccc1Cl	10µM*	2.82µM*	u
O=S(=O)(O)F	-23.1%	-82.3%	x
COc1ccc(N2C(=O)CC(N3CCC(n4c(=O)[nH]c5ccccc54)CC3)C2=O)cc1 (centres undefined)	-12.0%	u	-11.1
C1CCOC1	-3.5%	u	x
N/C(=N\[N+](=O)[O-])N/N=C/c1ccc(O)cc1	-17.8%	11.9%	u
C[N+](C)(C)CC#CCOC(=O)Nc1cccc(Cl)c1	-12.1%	7.94µM*	x
O=[N+]([O-])c1ccc(N2CCNCC2)c2ncccc12	-8.3%	9.2%	0.7
C#CCN(C)[C@@H](C)Cc1ccccc1	-0.7%	-10.6%[20.9 µM]	x
C[C@@H]1O[C@H](C[N+](C)(C)C)C[C@H]1O	-5.6%	-3.2%	x
ClC(Cl)=C(Cl)Cl	-4.8%	13.9%	x
c1cc2c(cc1[C@H]1OC[C@@H]3[C@H]1CO[C@H]3c1ccc3c(c1)OCO3)OCO2	-20.9%	-1.4%	x
c1ccc(NC2=Nc3ccccc3CC2)cc1	-11.4%	u	14.3

Assay outcomes as filed in PubChem.
